The record followed here is PubChem BioAssay.

Active and inactive are the calls of the source. The rule behind the calls is not given here.

Sequence of Pantothenate synthetase (Mycobacterium tuberculosis (strain ATCC 25618 / H37Rv)) (P9WIL5 whole entry, looked up): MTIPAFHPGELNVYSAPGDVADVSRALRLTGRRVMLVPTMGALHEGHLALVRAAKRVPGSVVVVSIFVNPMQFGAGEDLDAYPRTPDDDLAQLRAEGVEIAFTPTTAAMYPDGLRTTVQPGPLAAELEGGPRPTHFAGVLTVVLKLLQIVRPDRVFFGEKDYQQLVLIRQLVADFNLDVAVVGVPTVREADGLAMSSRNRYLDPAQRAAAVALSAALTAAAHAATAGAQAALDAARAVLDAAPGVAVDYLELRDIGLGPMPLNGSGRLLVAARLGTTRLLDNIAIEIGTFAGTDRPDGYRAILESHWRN

This assay has as its target Pantothenate synthetase (Mycobacterium tuberculosis (strain ATCC 25618 / H37Rv)) (UniProt P9WIL5). As to the kind of experiment: Coupled enzyme confirmation of inhibitors against recombinant Mtb PanC (AID 375).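 Note: 0% = full reaction with vehicle and 100% = no enzyme background.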 The conditions noted are these: coupled enzyme assay; at 10 µM, hits give high values.
Turning to `CC(C)CCNC(=O)NC(=O)CSc1nnc(-c2ccccc2F)n1N`, the inhibition was 0% (inactive).

For the compound `O=C(CSc1nnc(CNC(=O)c2cccs2)o1)NCCc1ccccc1`, the inhibition was 0% (inactive).

On to `COCCNC(=O)C1CCCN(c2ncccn2)C1` (stereo not given), for which the inhibition was 0% (inactive).

Turning to `Cc1ccc(-n2nnnc2SCC(=O)c2cc(C)n(CC3CCCO3)c2C)cc1` (stereo not given), the inhibition is 0% (inactive).

Consider `CCOP(=O)(c1ccc(N(C)C)cc1)C(O)c1ccccc1OC` (stereo not given), for which the inhibition is 5% (inactive).

Consider `c1ccc(-c2nn3nnnc3c3ccccc23)cc1`, for which the inhibition is 4% (inactive).

On to `Cn1c(=O)[nH]c(=O)c2c1nc(N(CCO)Cc1ccccc1)n2Cc1ccccc1Cl`, for which the inhibition was 4% (inactive).

On to `O=C(CN1CCSCC1)N1CCc2[nH]c3ccc(Br)cc3c2C1`, for which the inhibition was 0% (inactive).

Consider `COc1cc(OC)c(C2N(C)c3ccccc3N2C)cc1OC`, for which the inhibition was 0% (inactive).

Take `COc1ccc(OC)c(S(=O)(=O)N2CCN(c3c(C)cccc3C)CC2)c1`: the inhibition was 1% (inactive).

On to `O=C(CN1C(=O)CCSc2ccccc21)Nc1ccc(F)cc1`, for which the inhibition was 1% (inactive).

As for `Cc1onc(-c2c(Cl)cccc2Cl)c1C(=O)N1CCc2ccccc21`, the inhibition was 0% (inactive).

For `COc1ccc(OC)c(NC(=O)CS(=O)(=O)Cc2nc(-c3ccccc3C)oc2C)c1`, the inhibition is 0% (inactive).

For the compound `CCC12CN3CC(CC)(CN(C1)C3c1ccc(OC(C)C)cc1)C2=O` (stereo not given), the inhibition was 9% (inactive).

Consider `COc1ccc(N2CCN(CCCNC(=O)CC3Oc4ccc(C)cc4NC3=O)CC2)cc1` (stereo not given), for which the inhibition is 0% (inactive).

On to `CCOc1cc(NC(=O)c2ccco2)c(OCC)cc1NC(=O)CCC(=O)NCc1cccnc1`, for which the inhibition is 3% (inactive).

For the compound `Cn1c(=O)oc2cc(S(=O)(=O)NC3CCN(Cc4ccccc4)CC3)ccc21`, the inhibition was 0% (inactive).

In the case of `COc1ccc(OC)c(NC(=O)CSc2ncccc2C(=O)O)c1`, the inhibition was 0% (inactive).

Regarding `N#CC(C(=O)Nc1ccc(Cl)c(Cl)c1)=C1Nc2ccccc2N1`, the inhibition was 2% (inactive).

As for `CC(C)C[C@H]1C(=O)N2CCC[C@H]2[C@]2(O)O[C@](NC(=O)[C@@H]3C=C4c5cccc6[nH]c(Br)c(c56)CC4N(C)C3)(C(C)C)C(=O)N12` (stereo not given in full), the inhibition is 4% (inactive).

Consider `NS(=O)(=O)c1cc2c(cc1Cl)NC(C1C[C@H]3C=C[C@@H]1C3)NS2(=O)=O` (stereo not given in full), for which the inhibition was 0% (inactive).

For `COc1ccc(OC)c(S(=O)(=O)NCCO)c1`, the inhibition is 1% (inactive).

Consider `Cc1cccc(Nc2ncc3c(n2)CC(c2ccco2)CC3=O)c1` (stereo not given), for which the inhibition is 1% (inactive).

Take `Cc1onc(-c2ccccc2Cl)c1C(=O)NCc1cccnc1`: the inhibition is 0% (inactive).

As to `O=C(Nc1ccccc1)c1cccnc1N1CCOCC1`, the inhibition was 0% (inactive).

With `Cc1cc(Nc2ccccc2N2CCOCC2)n2ncnc2n1`, the inhibition was 0% (inactive).

Turning to `CCn1cc(C(=O)NCC2CCCO2)c(=O)c2cc(S(=O)(=O)N(C)C)ccc21` (stereo not given), the inhibition was 0% (inactive).

Take `O=C(CSc1nnc(-c2ccco2)n1CC1CCCO1)N1CCCCC1` (stereo not given): the inhibition was 0% (inactive).

For `CCc1ccccc1NC(=O)C(C#N)Cc1cccnc1` (stereo not given), the inhibition was 0% (inactive).

For `CCCSc1nnc(-c2ccccc2NC(=O)CC)c(=O)[nH]1`, the inhibition was 0% (inactive).

For `COc1ccc(C)cc1S(=O)(=O)N(CC(=O)O)c1ccccc1`, the inhibition was 0% (inactive).

For `CCOC(=O)c1ccc(N2C(=O)C3CC=CCC3C2=O)cc1` (stereo not given), the inhibition is 1% (inactive).

With `CCCCCCn1c(SCC(=O)OC)nc2c1c(=O)[nH]c(=O)n2C`, the inhibition was 0% (inactive).

`CCOC(=O)Nc1ccc2c(c1)N(C(=O)CN(CC)CC)c1ccccc1C=C2`: the inhibition was 0% (inactive).

For `Cc1ccc(Cn2c(SCC(C)C)nc3c2c(=O)n(C)c(=O)n3C)cc1`, the inhibition was 3% (inactive).

Regarding `COc1ccc(-n2c(N)c(C(=O)NCc3ccco3)c3nc4ccccc4nc32)c(OC)c1`, the inhibition was 4% (inactive).

For the compound `CCc1nc(C)c(C#N)c2cc(OC)c(OC)cc12`, the inhibition was 0% (inactive).

Consider `Cc1cnc(C(=O)Nc2nnc(C(C)C)s2)cn1`, for which the inhibition is 0% (inactive).

`O=C(Nc1cccc(O)c1)c1ccccc1`: the inhibition is 0% (inactive).

For `CCNC(=O)CC1C(=O)N(c2ccccc2)C(=O)N1CCC(C)C` (stereo not given), the inhibition is 0% (inactive).
